According to PubChem BioAssay (NCI):
About 79,000 compounds went through this panel and 15% of them were active in at least one assay; those are over-represented in the sample as a whole. Active and inactive are the calls of the source. Cut-off read from the data, not from the text of the source: active = growth inhibition above about 70%; inactive = the rest.

What was measured:
[1] = NCI Yeast Anticancer Drug Screen. Data for the rad52 strain (AID 147);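 note: 0% = growth of vehicle-treated control cultures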; settings: S. cerevisiae rad52 mutant growth inhibition, active compounds read high
Summary of the method: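 Vehicle-treated cultures served as the reference for growth inhibition of compound-exposed yeast bearing a DNA repair mutation.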

[2] = NCI Yeast Anticancer Drug Screen. Data for the wt1 strain (AID 149);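 note: 0% = growth of vehicle-treated wt1 cultures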; settings: S. cerevisiae wt1 strain (SPY 50644) growth inhibition, active compounds read high
Summary of the method: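 Measured: growth of wt1 yeast under compound versus vehicle treatment, reported as inhibition.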

[3] = NCI Yeast Anticancer Drug Screen. Data for the rad50EPP+ strain (AID 151);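 note: 0% = growth of vehicle-treated control cultures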; settings: S. cerevisiae rad50 mutant strain, active compounds read high
Summary of the method: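 In this screen, rad50EPP+ yeast were exposed to compounds. Growth inhibition was scored against vehicle-treated controls.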

[4] = NCI Yeast Anticancer Drug Screen. Data for the mgt1 strain (AID 153); settings: S. cerevisiae mgt1 mutant growth inhibition, active compounds read high
Summary of the method: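 mgt1 strain exposed; growth vs vehicle control recorded as inhibition.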

[5] = NCI Yeast Anticancer Drug Screen. Data for the rad50 strain (AID 155);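 note: 0% = growth of vehicle-only cultures of the same strain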; settings: S. cerevisiae rad50 strain growth inhibition, active compounds read high
Summary of the method: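 Growth of the mutant yeast was measured after compound exposure and referenced to vehicle-treated cultures.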

[6] = NCI Yeast Anticancer Drug Screen. Data for the mec2-1 strain (AID 157); settings: S. cerevisiae mec2-1 strain, active compounds read high
Summary of the method: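 Vehicle-treated cultures served as reference for growth inhibition of compound-exposed mec2-1 yeast.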

[7] = NCI Yeast Anticancer Drug Screen. Data for the rad14 strain (AID 159);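 note: 0% = growth of vehicle-treated control cultures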; settings: S. cerevisiae rad14 strain growth inhibition, active compounds read high
Summary of the method: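 Here, inhibition of yeast growth was measured after compound exposure, using a strain with a genetic defect in DNA damage repair and vehicle-treated cultures as the reference.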

[8] = NCI Yeast Anticancer Drug Screen. Data for the sgs1 mgt1 strain (AID 161);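 note: 0% = growth of cultures given vehicle only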; settings: S. cerevisiae sgs1 mgt1 strain, active compounds read high
Summary of the method: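 Test agents were incubated with a DNA-repair-mutant yeast strain. Growth was then read and compared against vehicle-treated controls.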

[9] = NCI Yeast Anticancer Drug Screen. Data for the CLN2oe strain (AID 163);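 note: 0% = growth of vehicle-only control cultures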; settings: S. cerevisiae CLN2oe strain, active compounds read high
Summary of the method: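 Inhibition relative to vehicle-treated yeast is reported. Cells: strain with genetic alteration in cell-cycle control, grown with compound.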

[10] = NCI Yeast Anticancer Drug Screen. Data for the cln2 rad14 strain (AID 165);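 note: 0% = growth equal to vehicle treated cultures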; settings: S. cerevisiae cln2 rad14 strain, active compounds read high
Summary of the method: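 Each compound was tested on cln2 rad14 yeast. Inhibition of growth was calculated against vehicle-exposed controls.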

[11] = NCI Yeast Anticancer Drug Screen. Data for the bub3 strain (AID 167); settings: S. cerevisiae bub3 mutant strain, active compounds read high
Summary of the method: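 Whole-cell yeast assay. The mutant strain was incubated with compounds, and growth inhibition was determined by comparison with vehicle-treated cells.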

[12] = NCI Yeast Anticancer Drug Screen. Data for the wt2 strain (AID 169);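 note: 0% = growth of vehicle-treated yeast cultures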; settings: S. cerevisiae wt2 strain growth inhibition, active compounds read high
Summary of the method: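 Inhibition of yeast growth was determined after compound treatment, normalised to controls receiving only vehicle.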

[13] = NCI Yeast Anticancer Drug Screen. Data for the mlh1 strain (AID 171);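 note: 0% = growth of vehicle-treated control cultures of the same strain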; settings: S. cerevisiae mlh1 strain growth inhibition, active compounds read high
Summary of the method: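 Vehicle-normalised growth inhibition of a repair- or checkpoint-altered yeast strain following compound treatment.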

[14] = NCI Yeast Anticancer Drug Screen. Data for the sgs1 strain (AID 173);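 note: 0% = growth of vehicle-only control cultures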; settings: S. cerevisiae sgs1 mutant, active compounds read high
Summary of the method: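 Screen format: yeast with repair or checkpoint alterations, compound exposure, growth read relative to vehicle.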

[15] = NCI Yeast Anticancer Drug Screen. Data for the mlh1 rad18 strain (AID 175); settings: S. cerevisiae mlh1 rad18 strain growth inhibition, active compounds read high
Summary of the method: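 Vehicle-treated cultures served as the reference for growth inhibition in a yeast strain carrying DNA damage repair alterations exposed to each compound.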

[16] = NCI Yeast Anticancer Drug Screen. Data for the rad18 strain (AID 177); settings: S. cerevisiae rad18 mutant growth inhibition, active compounds read high
Summary of the method: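 Test articles were incubated with altered yeast defective in DNA damage repair. Results are given as inhibition of growth versus vehicle.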

[17] = at 5.0 µM (retest, dose inferred, filed as 0.5)
[18] = at 50.0 µM (retest, dose inferred, filed as 5.0)

Measured: growth inhibition

NNc1ccccc1-c1nc2ccccc2[nH]1
active: [5]; at 50.0 µM 75.9% | [11]; at 50.0 µM 76.9% | [15]; at 50.0 µM 91%
inactive: [1]; at 1.2 µM 1% | [1]; at 3.7 µM 7% | [1]; at 11.0 µM 9% | [1]; at 33.0 µM 17% | [1]; at 100.0 µM 60% | [2]; at 1.2 µM -4% | [2]; at 3.7 µM -3% | [2]; at 11.0 µM -5% | [2]; at 33.0 µM -4% | [2]; at 100.0 µM 25% | [3]; at 1.2 µM 2% | [3]; at 3.7 µM 6% | [3]; at 11.0 µM 12% | [3]; at 33.0 µM 24% | [3]; at 100.0 µM 59% | [4]; at 1.2 µM -3% | [4]; at 3.7 µM -2% | [4]; at 11.0 µM 0% | [4]; at 33.0 µM -1% | [4]; at 100.0 µM 48% | [5]; at 1.2 µM -1% | [5]; at 3.7 µM 5% | [5]; [17] -144% | [5]; at 11.0 µM 6% | [5]; at 33.0 µM 26% | [5]; [18] 53% | [5]; at 100.0 µM 60% | [6]; at 1.2 µM 3% | [6]; at 3.7 µM 3% | [6]; [17] -50% | [6]; at 11.0 µM 2% | [6]; at 33.0 µM 1% | [6]; [18] -40% | [6]; at 50.0 µM 48.4% | [6]; at 100.0 µM 20% | [7]; at 1.2 µM -2% | [7]; at 3.7 µM -5% | [7]; at 11.0 µM -1% | [7]; at 33.0 µM 0% | [7]; at 100.0 µM 49% | [8]; [17] -61% | [8]; [18] 27% | [8]; at 50.0 µM 11.7% | [9]; at 1.2 µM -2% | [9]; at 3.7 µM -1% | [9]; at 11.0 µM -3% | [9]; at 33.0 µM -9% | [9]; at 100.0 µM 35% | [10]; [17] -63% | [10]; [18] -73% | [10]; at 50.0 µM 32.1% | [11]; at 1.2 µM -6% | [11]; at 3.7 µM -4% | [11]; [17] -65% | [11]; at 11.0 µM -3% | [11]; at 33.0 µM -3% | [11]; [18] -30% | [11]; at 100.0 µM 30% | [12]; at 1.2 µM 1% | [12]; at 3.7 µM 0% | [12]; at 11.0 µM -1% | [12]; at 33.0 µM -1% | [12]; at 100.0 µM 47% | [13]; at 1.2 µM 6% | [13]; at 3.7 µM -3% | [13]; at 11.0 µM -3% | [13]; at 33.0 µM -3% | [13]; at 100.0 µM 47% | [14]; at 1.2 µM 0% | [14]; at 3.7 µM 1% | [14]; at 11.0 µM 0% | [14]; at 33.0 µM -1% | [14]; at 100.0 µM 47% | [15]; [17] -114% | [15]; [18] -3% | [16]; at 1.2 µM 0% | [16]; at 3.7 µM -2% | [16]; at 11.0 µM 0% | [16]; at 33.0 µM 0% | [16]; at 100.0 µM 48%

COC(=O)C(=O)CC(=O)c1cccc(OC)c1
active: [7]; at 100.0 µM 94% | [12]; at 33.0 µM 71% | [12]; at 100.0 µM 92% | [14]; at 100.0 µM 82%
inactive: [1]; at 1.2 µM -9% | [1]; at 3.7 µM -10% | [1]; at 11.0 µM -5% | [1]; at 33.0 µM 10% | [1]; at 100.0 µM 17% | [2]; at 1.2 µM 1% | [2]; at 3.7 µM 9% | [2]; at 11.0 µM 24% | [2]; at 33.0 µM 28% | [2]; at 100.0 µM 39% | [3]; at 1.2 µM -10% | [3]; at 3.7 µM -23% | [3]; at 11.0 µM -7% | [3]; at 33.0 µM 32% | [3]; at 100.0 µM 26% | [4]; at 1.2 µM -1% | [4]; at 3.7 µM -4% | [4]; at 11.0 µM 2% | [4]; at 33.0 µM 14% | [4]; at 100.0 µM 40% | [5]; at 1.2 µM -13% | [5]; at 3.7 µM -15% | [5]; [17] -150% | [5]; at 11.0 µM -10% | [5]; at 33.0 µM 32% | [5]; [18] 51% | [5]; at 50.0 µM 19.4% | [5]; at 100.0 µM 44% | [6]; at 1.2 µM 0% | [6]; at 3.7 µM 1% | [6]; [17] -44% | [6]; at 11.0 µM 4% | [6]; at 33.0 µM 10% | [6]; [18] -15% | [6]; at 50.0 µM 18.6% | [6]; at 100.0 µM 16% | [7]; at 1.2 µM -8% | [7]; at 3.7 µM 7% | [7]; at 11.0 µM 33% | [7]; at 33.0 µM 67% | [8]; [17] -58% | [8]; [18] 24% | [8]; at 50.0 µM 0.4% | [9]; at 1.2 µM -6% | [9]; at 3.7 µM -3% | [9]; at 11.0 µM -1% | [9]; at 33.0 µM 1% | [9]; at 100.0 µM 10% | [10]; [17] -51% | [10]; [18] -45% | [10]; at 50.0 µM -75.5% | [11]; at 1.2 µM -4% | [11]; at 3.7 µM -4% | [11]; [17] -67% | [11]; at 11.0 µM -5% | [11]; at 33.0 µM 2% | [11]; [18] 12% | [11]; at 50.0 µM -7.55% | [11]; at 100.0 µM 22% | [12]; at 1.2 µM -5% | [12]; at 3.7 µM 9% | [12]; at 11.0 µM 27% | [13]; at 1.2 µM -11% | [13]; at 3.7 µM -5% | [13]; at 11.0 µM -3% | [13]; at 33.0 µM 39% | [13]; at 100.0 µM 64% | [14]; at 1.2 µM -16% | [14]; at 3.7 µM -6% | [14]; at 11.0 µM 8% | [14]; at 33.0 µM 49% | [15]; [17] -143% | [15]; [18] -19% | [15]; at 50.0 µM 49.6% | [16]; at 1.2 µM -6% | [16]; at 3.7 µM -2% | [16]; at 11.0 µM -1% | [16]; at 33.0 µM 6% | [16]; at 100.0 µM 19%

O=c1c2ccccc2nc(-c2ccc(Cl)cc2)n1O
inactive: [2]; at 1.2 µM 61% | [3]; at 1.2 µM 47% | [4]; at 1.2 µM 60% | [5]; [17] 28% | [6]; at 1.2 µM 50% | [6]; at 3.7 µM 56%
active: [1]; at 1.2 µM 81% | [1]; at 3.7 µM 95% | [1]; at 11.0 µM 96% | [1]; at 33.0 µM 96% | [1]; at 100.0 µM 94% | [2]; at 3.7 µM 89% | [2]; at 11.0 µM 96% | [2]; at 33.0 µM 96% | [2]; at 100.0 µM 96% | [3]; at 3.7 µM 85% | [3]; at 11.0 µM 91% | [3]; at 33.0 µM 91% | [3]; at 100.0 µM 90% | [4]; at 3.7 µM 90% | [4]; at 11.0 µM 94% | [4]; at 33.0 µM 94% | [4]; at 100.0 µM 93% | [5]; at 1.2 µM 80% | [5]; at 3.7 µM 93% | [5]; at 11.0 µM 96% | [5]; at 33.0 µM 95% | [5]; [18] 98% | [5]; at 50.0 µM 97% | [5]; at 100.0 µM 95%
